Hit rate of the full screen: of about 1,300 compounds, about 980 (75%) were called active. Inconclusive results (about 4%) are left out. Some of the results follow. Unmarked numbers belong to inactive results.
What follows are molecules tested against Sulfhydryl oxidase 1 (Homo sapiens) (UniProt O00391) (assay: inhibition of human sulfhydryl oxidase QSOX1 – biochemical, HyperBlu H2O2 luminescence, HTS, primary screen (AID 1347420; note: values above 100% were filed as inconclusive)). Conditions: recombinant QSOX1, HyperBlu H2O2 luminescence; at 12.5 µM; active compounds read high; active = any value above zero.
Sequence of Sulfhydryl oxidase 1 (Homo sapiens) (O00391 whole entry, looked up): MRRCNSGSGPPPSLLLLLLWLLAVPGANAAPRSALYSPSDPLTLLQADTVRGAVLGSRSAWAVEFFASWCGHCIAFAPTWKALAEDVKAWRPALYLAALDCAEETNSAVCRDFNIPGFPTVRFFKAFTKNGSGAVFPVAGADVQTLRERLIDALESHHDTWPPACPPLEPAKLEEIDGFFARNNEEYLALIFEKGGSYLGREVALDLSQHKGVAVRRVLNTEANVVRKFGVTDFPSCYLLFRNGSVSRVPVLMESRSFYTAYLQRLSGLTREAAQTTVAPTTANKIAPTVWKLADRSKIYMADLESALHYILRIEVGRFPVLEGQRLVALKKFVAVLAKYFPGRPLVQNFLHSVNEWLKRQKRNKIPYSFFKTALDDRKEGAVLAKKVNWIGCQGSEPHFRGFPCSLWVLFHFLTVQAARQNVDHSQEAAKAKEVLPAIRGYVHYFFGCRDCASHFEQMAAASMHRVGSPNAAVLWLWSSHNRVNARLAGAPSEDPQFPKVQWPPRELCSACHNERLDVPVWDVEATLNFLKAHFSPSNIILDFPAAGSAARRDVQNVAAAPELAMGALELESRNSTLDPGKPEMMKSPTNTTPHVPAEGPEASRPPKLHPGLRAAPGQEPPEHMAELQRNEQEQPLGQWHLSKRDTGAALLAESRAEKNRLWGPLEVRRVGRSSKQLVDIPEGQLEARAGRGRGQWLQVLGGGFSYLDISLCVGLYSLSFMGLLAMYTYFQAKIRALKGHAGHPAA

SMILES | inhibition
CC1(C)CCC(NC(=O)[C@@H](N)CCC(=O)O)CC1 | 8.5% (active)
CN(C)CCCN1c2ccccc2Sc2ccc(C(F)(F)F)cc21 | 83.7% (active)
CSc1ccccc1N1CCN(CCCCCC(=O)NC2CCCc3ccccc32)CC1 (centres undefined) | 11.3% (active)
Oc1cc2c(cc1O)CN(C(=S)NCCc1ccc(Cl)cc1)CCC2 | 83.2% (active)
CC(N=C(NC#N)Nc1ccncc1)C(C)(C)C (centres undefined) | -10.9%
NS(=O)(=O)c1cc2c(cc1Cl)NCNS2(=O)=O | 9.5% (active)
COc1ccccc1OCCNCC(O)COc1cccc2[nH]c3ccccc3c12 (centres undefined) | 11% (active)
CC(O)C(O)[C@H]1CNc2nc(N)[nH]c(=O)c2N1 (some centres undefined) | -1.8%
O=C(O)C1CN(CCCP(=O)(O)O)CCN1 (centres undefined) | 37% (active)
Nc1ncnc2c1nc(Br)n2C1OC2COP(=O)(O)O[C@@H]2C1O (some centres undefined) | 4.7% (active)
CCO/C([O-])=N/c1c[n+](N2CCOCC2)no1 | -0.8%
Cc1ccc(S(=O)(=O)/C=C/C#N)cc1 | 10.5% (active)
CCn1cc(C(=O)O)c(=O)c2cc(F)c(N3CCNC(C)C3)c(F)c21 (centres undefined) | 12.8% (active)
Cc1cccc(/C=C/c2ccccc2)n1 | 3.6% (active)
CSC(=N)N | 14.1% (active)
O=S(=O)(c1cccc2c(I)cccc12)N1CCCNCC1 | 6% (active)
O=C(O)C1=CCCNC1 | 5.6% (active)
CC(=O)N[C@@H](CS)C(=O)O | 43.1% (active)
Cc1ccc(S(=O)(=O)N[C@@H](Cc2ccccc2)C(=O)CCl)cc1 | 4% (active)
O=C(O)Cc1c[nH]c2ccc(O)cc12 | 47.5% (active)
COC(=O)[C@@H]1[C@H]2C[C@H]3c4[nH]c5ccccc5c4CCN3C[C@@H]2CC[C@@H]1O | -38.2%
CCCCNc1cc(C(=O)O)cc(S(N)(=O)=O)c1Oc1ccccc1 | -9.6%

SMILES | inhibition
CCN(CC)CCNC(=O)c1cc(S(C)(=O)=O)ccc1OC | 0.6% (active)
CC(C(O)c1ccc(O)cc1)N1CCC(Cc2ccccc2)CC1 (centres undefined) | 4% (active)
CC12CC3CC(C)(C1)CC(N)(C3)C2 | -1.7%
OCC1NCC(O)C(O)C1O (centres undefined) | 14.4% (active)
O=C(O)CCC(=O)N1CCCC1C(=O)O (centres undefined) | -11.1%
CN(Cc1cnc2nc(N)nc(N)c2n1)c1ccc(C(=O)N[C@@H](CCC(=O)O)C(=O)O)cc1 | 3.6% (active)
C#CCN1C(C)=C(C(=O)OC)C(c2cccc([N+](=O)[O-])c2)C(C(=O)OCC)=C1C (centres undefined) | 7.8% (active)
CN(C)[C@@H]1C(=O)C(C(N)=O)=C(O)[C@@]2(O)C(=O)C3=C(O)c4c(O)ccc(Cl)c4[C@@H](O)[C@H]3C[C@@H]12 | 49.5% (active)
CCCN(CCC)CCc1cccc2c1CC(=O)N2 | -8.3%
NCCS(=O)(=O)O | 9.8% (active)
CCCCC#Cc1nc(NC)c2ncn([C@@H]3O[C@H](CO)C(O)[C@@H]3O)c2n1 (some centres undefined) | 20.2% (active)
CN1CCC[C@H]1c1cccnc1 | 2.5% (active)
COCc1nc2c([nH]1)c(=O)n(C)c(=O)n2CC(C)C | 3% (active)
CC(C)NCC(O)COc1cccc2[nH]ccc12 (centres undefined) | 8% (active)
c1ccc2c(c1)CCCC2C1=NCCN1 (centres undefined) | 7.7% (active)
COc1cc2c(c(OC)c1OC)-c1ccc(OC)c(=O)cc1[C@@H](NC(C)=O)CC2 | -1%
CN1CCc2cccc3c2C1Cc1ccc(O)c(O)c1-3 (centres undefined) | 73.2% (active)
CN(C)CCCC1(c2ccc(F)cc2)OCc2cc(C#N)ccc21 (centres undefined) | 8.6% (active)
CCCCNc1c(C(=O)OCC)c(C)nc2c1cnn2CC | 12.7% (active)
Oc1cc2c(c(Cl)c1O)CCNCC2c1ccccc1 (centres undefined) | 93.6% (active)
Cc1ccccc1/C=C/C1=NCCN1 | -1.6%
Clc1cccc(Cl)c1NC1=NCCN1 | 7.2% (active)

SMILES | inhibition
CCCN(CCC)C(=O)C(CCC(=O)O)NC(=O)c1ccccc1 (centres undefined) | 12% (active)
COc1ccc(C2CNC(=O)C2)cc1OC1CCCC1 (centres undefined) | 5.2% (active)
O=C1Cc2cc(CCN3CCN(c4nsc5ccccc45)CC3)c(Cl)cc2N1 | -10.1%
O=C(O)CN(CCN(CC(=O)O)CC(=O)O)CCN(CC(=O)O)CC(=O)O | 25.6% (active)
CC(C)C[C@H]1C(=O)N2CCC[C@H]2[C@]2(O)O[C@](NC(=O)[C@@H]3C=C4c5cccc6[nH]c(Br)c(c56)C[C@H]4N(C)C3)(C(C)C)C(=O)N12 | 33.5% (active)
C=CCNc1ncnc2ccc(Br)cc12 | 12.6% (active)
O=C(CCCN1CCC(O)(c2cccc(C(F)(F)F)c2)CC1)c1ccc(F)cc1 | 1.8% (active)
O=C(O)CCc1ccc(NCc2cccc(Oc3ccccc3)c2)cc1 | 41.7% (active)
NCCNS(=O)(=O)c1cccc2c(Cl)cccc12 | 0.7% (active)
CN1CCc2cc(NC(=O)Nc3cccnc3)ccc21 | 16.5% (active)
COC(=O)Nc1nc2ccc(C(=O)c3cccs3)cc2[nH]1 | 12.3% (active)
OCc1ccc(-c2nn(Cc3ccccc3)c3ccccc23)o1 | 0.6% (active)
NS(=O)(=O)C1=[C+]C=[C+]c2c1c([N+](=O)[O-])cc1nc([O-])c([O-])nc21 | 79% (active)
C#CC(N)CCC(=O)O (centres undefined) | 13.5% (active)
CC(C)(C)C(=O)Oc1ccc(S(=O)(=O)Nc2ccccc2C(=O)NCC(=O)O)cc1 | 18.6% (active)
Cn1cnc2c(NCc3ccccc3)nc(NCCO)nc21 | 12.8% (active)
C=CCn1c(=O)c2c(nc(-c3ccc(S(=O)(=O)O)cc3)n2C)n(C)c1=O | 1.4% (active)
CC(C)ON([C@@H](C(=O)NO)C(C)C)S(=O)(=O)c1ccc(-c2ccccc2)cc1 | 8.1% (active)
CCCn1c(=O)[nH]c(=O)c2[nH]cnc21 | 3.6% (active)
O=C(OCCN1CCOCC1)C1(c2ccccc2)CCCCC1 | 14.9% (active)
C[C@]12C[C@H](O)[C@H]3[C@@H](CCC4=CC(=O)CC[C@@]43C)[C@@H]1CC[C@@H]2C(=O)CO | 9.4% (active)
CCCCNC(=O)NS(=O)(=O)c1ccc(C)cc1 | 10.2% (active)

SMILES | inhibition
Oc1cc(O)c2c(c1)O[C@H](c1ccc(O)c(O)c1)[C@@H](O)C2 | 72.1% (active)
NC1CONC1=O (centres undefined) | 2.4% (active)
Cn1cc(C(=O)OCC2CCN(CCNS(C)(=O)=O)CC2)c2ccccc21 | -1%
CCC1(c2ccccc2)C(=O)NCNC1=O | -13.9%
CCN(CC)c1ncnc2c1ncn2[C@@H]1O[C@H](COP(=O)(O)OP(=O)(O)C(Br)(Br)P(=O)(O)O)[C@@H](O)[C@H]1O | -3%
O=C1NC(=O)/C(=C/c2ccc(-c3ccc(F)cc3O)o2)S1 | 0%
CCN1CCCC1CNC(=O)c1cc(S(N)(=O)=O)ccc1OC (centres undefined) | -11.2%
CO[C@@]1(NC(=O)CSCC#N)C(=O)N2C(C(=O)O)=C(CSc3nnnn3C)CS[C@@H]21 | 10% (active)
CC(N)(C(=O)O)c1ccc(C(=O)O)cc1 (centres undefined) | 10.5% (active)
O=c1[nH]c(=S)[nH]c(-c2ccccc2)c1Cc1c(O)ccc2ccccc12 | 55.9% (active)
Cc1cccc(-c2[nH]c(C(C)(C)C)nc2-c2ccc3nccnc3c2)n1 | -12.5%
O=C(O)Cc1ccc(O)c(O)c1 | 52.8% (active)
N[C@H](CO)C(=O)O | 6.6% (active)
CC1C(=O)N(C)C(=O)c2nc[nH]c21 (centres undefined) | 2.6% (active)
O=C(c1cc(O)c(O)c([N+](=O)[O-])c1)c1ccccc1F | 83.5% (active)
CCCCCC(O)c1cccc(OCc2ccc3ccccc3n2)c1 (centres undefined) | -4.5%
CC(C)(C)c1ccc(C(O)CCCN2CCC(C(O)(c3ccccc3)c3ccccc3)CC2)cc1 (centres undefined) | 6.1% (active)
NCCS(=O)O | 4.2% (active)
O=C(O)[C@@H]1C[C@H](C(=O)O)N1 | -18.8%
O=C(NCCN1CCOCC1)c1ccc(Cl)cc1 | 5.4% (active)
CCN(c1nc(N)c(C(=O)N=C(N)N)nc1Cl)C(C)C | 22.6% (active)
NC(Cc1cccc(-c2ccccc2CP(=O)(O)O)c1)C(=O)O (centres undefined) | 5.3% (active)

SMILES | inhibition
CCN(CC)CCNC(=O)c1cc(Cl)c(N)cc1OC | 2.2% (active)
OC(CN1CCN(c2cccc(Cl)c2)CC1)C(c1ccccc1)c1ccccc1 (centres undefined) | 17.3% (active)
CCCN1C[C@H](CSC)C[C@@H]2c3cccc4[nH]cc(c34)C[C@H]21 | 31% (active)
NC(C(=O)N[C@@H]1C(=O)N2C(C(=O)O)=C(Cl)CS[C@H]12)c1ccccc1 (some centres undefined) | 23.8% (active)
O=C(O)c1cccnc1C(=O)O | 5.1% (active)
CCn1nc(C(=O)O)c(=O)c2cc3c(cc21)OCO3 | 0%
C=C1C[C@@]23CC[C@H]4[C@@](C)(CCC[C@@]4(C)C(=O)OC4OC(CO)C(O)C(O)C4O)[C@@H]2CCC1(OC1OC(CO)C(O)C(O)C1OC1OC(CO)C(O)C(O)C1O)C3 (some centres undefined) | -13.9%
CCN1CCC[C@H]1CNC(=O)c1cc(S(N)(=O)=O)ccc1OC | 1% (active)
CCCOc1ccccc1-c1nc2n[nH]nc2c(=O)[nH]1 | 15.8% (active)
NOCC(=O)O | 3% (active)
O=C(O)CCCC[C@@H]1CCSS1 | 0.1% (active)
CCCC1O[C@@H]2C[C@H]3[C@@H]4CCC5=CC(=O)C=C[C@]5(C)[C@H]4[C@@H](O)C[C@]3(C)[C@]2(C(=O)CO)O1 (some centres undefined) | 4.1% (active)
CC(=O)Oc1ccccc1C(=O)O | 12.4% (active)
NCCCCCCCCCCN | 12.8% (active)
CNCCC(Oc1ccccc1OC)c1ccccc1 (centres undefined) | 2.8% (active)
O=c1ccn([C@@H]2O[C@H](COP(=O)(O)OP(=O)(O)O)[C@@H](O)[C@H]2O)c(=O)[nH]1 | -0.8%
CC(C)(C)[C@]1(O)CCN2C[C@H]3c4ccccc4CCc4cccc(c43)[C@@H]2C1 | -3.5%
NCCCNCCSP(=O)(O)O | 7.6% (active)
NC(Cc1ccc(Cl)cc1)C(=O)O (centres undefined) | 6.1% (active)
CC(=O)/C(C)=N/O | -16.7%
CNC(=O)[C@H]1O[C@@H](n2cnc3c(NCc4ccc(N)cc4)ncnc32)C(O)[C@H]1O (some centres undefined) | 32.2% (active)

— PubChem BioAssay AID1347420 (Sanford-Burnham Center for Chemical Genomics, 2020)
